# Pf growth 48h = inhibits P. falciparum growth in the first generation, 48 h; Potency, µM (titrated, usually from 28.7 µM), without a hit: at the top dose activity change, negative = inhibition, actives largely listed as inhibitors; actives 5.9% (n = 310,000); P. falciparum luciferase growth in erythrocytes, 48 h; AID 504832; active = well fitted inhibition curve with a large enough effect; inconclusive = small, poorly fitted or top-dose-only effect, or another doubt; inactive = no such curve, though single readings can be large or run the other way; also: potency is read from the fitted curve at half-maximal effect; % is scaled to controls: 0 for no effect and ±100 for the full control effect
#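 Parasite viability was followed by luminescence of a genomically integrated firefly luciferase. Cultures held 0.1% parasitemia at 2% hematocrit (final), incubated under 5% CO2 at 37 C.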
# Shiga toxin inh = inhibitors of Shiga toxin in Vero cells | actives 9.2% (n = 290,000) | Vero cells, Shiga toxin protein synthesis inhibition reporter | inhibition, % at 38.7 µM; in the data active = inhibition mostly above about 28%, no sharp cut-off; inactive = mostly below about 43%; also: 0% is about no effect
# SARS PLpro yeast = inhibitors of SARS-CoV papain-like protease in yeast; S. cerevisiae expressing SARS-CoV PLpro, growth rescue; Potency, µM (titrated, usually from 32.9 µM), for inactives: at the top dose activity, positive = growth rescue, actives largely listed as activators; actives 0.19% (n = 330,000); AID 485353; also: potency is read from the fitted curve at half-maximal effect; 0% is about no effect; nearly all actives have a fitted effect of over 55% in size
# NS1 inh = influenza NS1 inhibition | actives 0.4% (n = 270,000) | AID 2326 | Potency, µM (top dose mostly 46.1 µM), for the others: at the top dose activity, positive = more growth; also: potency is read from the fitted curve at half-maximal effect; actives are rising curves; nearly all actives have a fitted effect of over 50% in size
#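 Growth recovery, yeast-based: influenza A NS1 expressed in S. cerevisiae causes slow growth, and suppressors are detected by OD600. The parent strain without NS1 is used as positive control.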
# CHX counter = counter-screen for Shiga toxin inhibitors: cycloheximide protein synthesis inhibition; cell reporter, cycloheximide protein synthesis inhibition counterscreen; max response, %; actives 12% (n = 300,000); in the data active = max response mostly above about 13%, no sharp cut-off; inactive = mostly below about 14%; also: read at 38.3 µM for the half of the compounds with a filed dose; 0% is about no effect
# Pf growth 96h = inhibits malaria parasite growth, 96 h. P. falciparum luciferase reporter growth, 96 h. Potency, µM (doses to about 28.7 µM), without a hit: at the highest dose activity change, negative = inhibition, hits mostly inhibitors. actives 6.9% (n = 320,000). AID 504834; active = well fitted inhibition curve with a large enough effect; inconclusive = small, poorly fitted or top-dose-only effect, or another doubt; inactive = no such curve, though single readings can be large or run the other way; also: potency is read from the fitted curve at half-maximal effect; % is scaled to controls: 0 for no effect and ±100 for the full control effect
#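 Parasite growth measured via integrated firefly luciferase reporter in P. falciparum. Infected erythrocytes at 2% hematocrit, 0.05% parasitemia final were treated 96 hours at 37 C under 5% CO2, and luminescence was read.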
# The depositor's hits bear a star; ? = inconclusive; nt = no result given; [ ] = remark or other dose. Hits are enriched below; roughly 21% of the tested compounds scored in any of these assays. Unless noted, calls follow the shape of the full dose curve.
SMILES,Pf growth 48h,Shiga toxin inh,SARS PLpro yeast,NS1 inh,CHX counter,Pf growth 96h
Cc1nnc(SCC(=O)N2N=C(c3ccc(Cl)cc3)CC2c2ccco2)[nH]c1=O (stereo not given),27.3%,46.5,2.8%,nt,18.3*,39.4%
CCOc1ccccc1N1CCN(C(=O)CSc2ccc3c(c2)OCCO3)CC1,?,nt,-2.4%,nt,nt,?
CC1=CC(C)(C)[N+](C)(C)c2ccc(C)cc21,2.62µM*,9.6,0.1%,1.3%,-2.8,?
Cc1cccc(OCCCn2c(CO)nc3ccccc32)c1,37.2%,122.4*,1.1%,-0.4%,43.9*,24.4%
CC(C)C(=O)N1CCN(c2ccc(NC(=O)c3ccco3)cc2Cl)CC1,9.28µM*,21.4,-1.8%,6.6%,18.3,?
COc1ccc(C(=O)NC2CCN(S(=O)(=O)c3ccc(C)cc3)CC2)cc1,-10.3%,-1.7,0.8%,11.7%,0.2,?
COc1cc([C@@H]2CC=C(C(=O)O)[C@H](c3ccccc3)N2S(=O)(=O)c2ccc(C)cc2)cc(OC)c1OC,3.29µM*,nt,-8.2%,nt,nt,8.28µM*
O=C(CCCc1ccccc1)c1ccc2c(c1)OCCO2,-6.5%,-17.1,-18.7%,-15.2%,-8.7,12.0%
Cc1cc2nnc(SCC(=O)Nc3ccc(Cl)cc3)n2c(N)n1,-7.1%,-12.1,-2.4%,10.3%,-0.7,?
Cc1cc(OCCN2CCN(S(=O)(=O)c3ccccc3F)CC2)ccc1C(C)C,?,nt,0.9%,nt,nt,2.0%
CCOC(=O)Cc1csc(NC(=O)c2ccco2)n1,77.5%,50.2*,-5.9%,8.4%,49.7*,nt
CCNC(=S)NN=C1c2ccccc2-c2ccccc21,-18.5%,4.0,0.6%,nt,1.8,4.65µM*
O=C(CNC(=O)c1ccccc1)NCC(c1ccco1)N1CCCC1 (stereo not given),nt,nt,13.5%,nt,nt,nt
CCC1CCCCN1CCCNC(=O)c1ccc2c(c1)N(Cc1c(F)cccc1Cl)C(=O)CS2 (stereo not given),13.1µM*,0.8,-4.4%,-7.2%,-6.8,?
Cc1[nH]n(-c2ccccc2)c(=O)c1/C=N/NC(=O)c1cccc([N+](=O)[O-])c1,30.3%,-8.6,6.8%,-3.2%,-2.5,?
Cc1ccsc1/C=N/NC(=O)c1ccncc1,?,20.8,0.5%,nt,7.8,35.1%
NC(=O)c1ccccc1C[C@H](C(=O)O)N1C(=O)c2ccc(C(=O)O)cc2C1=O,6.5%,-6.8,1.0%,nt,-7.1,11.5%
O=C(Oc1ccc(Nc2ncnc3ccccc23)cc1)c1cccnc1,3.3%,37.3,-0.9%,1.4%,-2.6,11.7µM*
FC(F)(F)c1cccc(Cc2noc(CN3CCCCC3c3ccccn3)n2)c1 (stereo not given),?,-20.9,-2.1%,-0.8%,-2.9,?
N#Cc1c(Cl)nc2c(c1C#N)CCCC2,7.7%,-4.9,-1.3%,-1.8%,-3.3,-6.6%
CN1C(=O)/C(=C/c2cccc([N+](=O)[O-])c2)C(=O)N1c1ccccc1,-5.6%,nt,2.3%,20.8%,1.4,?
O=C(COC(=O)C1(c2ccccc2)CC1)NNC(=O)c1ccccc1F,?,nt,1.0%,nt,nt,3.7%
CCc1ccc(CCC(=O)Nc2ccccc2C(=O)O)o1,-15.3%,75.4*,-2.9%,-46.4%,40.1*,?
O=[N+]([O-])c1ccc(N2CCc3ccccc3C2)nc1,5.1%,53.6*,-22.7%,-113.1%,27.8*,6.3%
O=C(NC12CC3CC(CC(C3)C1)C2)c1ccc([N+](=O)[O-])o1,5.22µM*,14.5,-13.8%,-84.2%,11.0*,?
Cc1cc(S(=O)(=O)NC2CCCCC2)ccc1-n1cnnn1,-21.3%,-10.3,1.1%,2.4%,4.3,-1.8%
COc1ccc(NC(=O)Nc2cccnc2)c(OC)c1,-26.6%[5.75 µM],-11.2,0.5%,2.7%,2.0,-41.9%[1.15 µM]
CC(=O)Nc1ccc(N=Cc2c(O)c(C(=O)Nc3ccccc3)cc3ccccc23)cc1,?,104.3*,3.1%,nt,25.6,11.5%
Cc1ccc(Oc2ccc(S(=O)(=O)N3CCOCC3)cc2C(N)=O)c(-n2nc3ccccc3n2)c1,?,-5.1,7.1%,13.8%,-5.8,?

# Assay outcomes as filed in PubChem.
